Drawing on PubChem BioAssay (Tox21), this text covers Potency for 36 molecules.

The structures appear in SMILES notation. Inconclusive results are not listed. A call without a number means that no potency is given here. The source made the active and inactive calls. Calls follow the shape of the dose curve; as a rule, active = well fitted activation curve with a large enough effect in the repeat runs; inconclusive = weak or mixed curves; inactive = flat fitted curve, though single readings scatter.
Potency is read from the fitted curve at half-maximal effect.

One assay can be described thus: A CellTox Green Cytotoxicity Assay to monitor cytotoxicity in HepG2 cells - 24 hour (AID 1224878). Also: nearly all actives have a fitted effect of over 45% in size. As to conditions: CellTox Green fluorescence; series mostly up to 76.8 µM. Put shortly: (§1)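 Cytotoxicity was tracked as dead-cell DNA fluorescence in HepG2 cells treated with test compounds at 37 C; each time-point value comes from one kinetic series spanning 0, 8, 16, 24, 32 and 40 h.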
With `C=CCCC`, the Potency entry was “inactive”.

For `O=C(Nc1ccccc1)c1cc([N+](=O)[O-])ccc1Cl`, the Potency entry was “inactive”.

Regarding `CC(C)=CCC[C@H](C)CCO`, the Potency entry is “inactive”.

On to `CC(=O)Nc1ccn(C2COC(COC(=O)c3ccccc3)O2)c(=O)n1` (stereo not given), for which the Potency entry is “inactive”.

For `N#C[C@@H]1CC(F)(F)CN1C(=O)CNC1CC2CCC(C1)N2c1ncccn1` (stereo not given in full), the Potency entry is “inactive”.

For the molecule `CC(C)=CCCC(C)C=O` (stereo not given), the Potency result was “inactive”.

Consider `C=CC(=O)NC(C)(C)C`, for which the Potency entry is “inactive”.

Take `C1=COCCC1`: the Potency entry is “inactive”.

As to `CCOC(OCC)OCC`, the Potency entry was “inactive”.

Take `[O-][n+]1ccc(Cl)cc1`: the Potency entry is “inactive”.

Take `CC1(C)C(=O)NC(=O)N1CO`: the Potency entry was “inactive”.

With `CCCCCCCCS`, the Potency entry is “inactive”.

As to `O=C(NC1CCN(CCc2c[nH]c3ccccc23)CC1)c1ccccc1`, the Potency result is “inactive”.

As for `CCC(C(=O)O)c1ccc(N2Cc3ccccc3C2=O)cc1` (stereo not given), the Potency result is “inactive”.

For the molecule `Cc1ccccc1CCO`, the Potency result was “inactive”.

As to `O=c1[nH]nc(-c2ccc([N+](=O)[O-])o2)o1`, the Potency entry is “inactive”.

Take `CCC(=O)O[C@]1(C(=O)COC)[C@@H](C)C[C@H]2[C@@H]3CCC4=CC(=O)C=C[C@]4(C)C3(F)[C@@H](O)C[C@@]21C` (stereo not given in full): the Potency result is “inactive”.

Consider `COC(=O)c1cc(Cl)ccc1[N+](=O)[O-]`, for which the Potency result is “inactive”.

On to `Cc1cccc(C)c1NC(=O)CN1CCCC1`, for which the Potency entry was “inactive”.

On to `COC(=O)/C=C/C(C)=C\C=C\C(C)=C\C=C\C=C(C)\C=C\C=C(C)\C=C\C(=O)O`, for which the Potency result is “inactive”.

With `CCc1ccc(C(=O)C(C)CN2CCCCC2)cc1` (stereo not given), the Potency entry is “inactive”.

With `OCCOc1cccc(OCCO)c1`, the Potency entry was “inactive”.

On to `C=CC(C)(O)CC/C=C(/C)CCC=C(C)C` (stereo not given), for which the Potency result was “inactive”.

On to `O=C(OC1C[C@H]2CC[C@@H](C1)[N+]21CCCC1)C(O)(c1ccccc1)c1ccccc1` (stereo not given in full), for which the Potency entry was “inactive”.

Regarding `CNc1ccccc1`, the Potency entry is “inactive”.

With `CCCCCCC/C=C/C=O`, the Potency result was “inactive”.

For `NCCOCCOCCN`, the Potency result is “inactive”.

As for `FC1(F)C(F)(F)C(F)(F)C2(F)C(F)(C1(F)F)C(F)(F)C(F)(F)C1(F)C(F)(F)C(F)(F)C(F)(F)C(F)(F)C12F` (stereo not given), the Potency result is “inactive”.

Regarding `COc1ccnc2c1CCCCC2S(=O)c1nc2ccccc2[nH]1` (stereo not given), the Potency entry is “inactive”.

On to `CCCCCCCCCCCCCCCCN`, for which the Potency is 21.3 µM (active).

Regarding `FC(F)(Cl)C(F)(Cl)Cl`, the Potency result was “inactive”.

With `Cc1cc(C)c(C)c(O)c1`, the Potency entry was “inactive”.

As for `CC(=O)c1cccnc1`, the Potency entry was “inactive”.

In the case of `Cc1c(Cl)cccc1[N+](=O)[O-]`, the Potency result is “inactive”.

On to `CCN(CC)CC(=O)OCC(=O)[C@@]1(O)CC[C@H]2[C@@H]3CCC4=CC(=O)CC[C@]4(C)[C@H]3[C@@H](O)C[C@@]21C`, for which the Potency entry is “inactive”.

For the molecule `CCCc1ccc(OC)cc1`, the Potency entry is “inactive”.

A short description of a further assay: A CellTox Green Cytotoxicity Assay to monitor cytotoxicity in HepG2 cells - 40 hour (AID 1224879). Also: nearly all actives have a fitted effect of over 40% in size. As to conditions: CellTox Green fluorescence; series mostly up to 76.8 µM. The method in brief: as §1
Take `C=CCCC`: the Potency result is “inactive”.

Turning to `CC(=O)Nc1ccn(C2COC(COC(=O)c3ccccc3)O2)c(=O)n1` (stereo not given), the Potency result was “inactive”.

Consider `N#C[C@@H]1CC(F)(F)CN1C(=O)CNC1CC2CCC(C1)N2c1ncccn1` (stereo not given in full), for which the Potency entry is “inactive”.

Turning to `CC(C)=CCCC(C)C=O` (stereo not given), the Potency entry was “inactive”.

In the case of `C=CC(=O)NC(C)(C)C`, the Potency entry is “inactive”.

On to `C1=COCCC1`, for which the Potency result was “inactive”.

For `CCOC(OCC)OCC`, the Potency entry was “inactive”.

Turning to `[O-][n+]1ccc(Cl)cc1`, the Potency result was “inactive”.

For the molecule `CC1(C)C(=O)NC(=O)N1CO`, the Potency result was “inactive”.

As for `CCCCCCCCS`, the Potency result is “inactive”.

Turning to `O=C(NC1CCN(CCc2c[nH]c3ccccc23)CC1)c1ccccc1`, the Potency result is “inactive”.

Turning to `CCC(C(=O)O)c1ccc(N2Cc3ccccc3C2=O)cc1` (stereo not given), the Potency entry was “inactive”.

For `Cc1ccccc1CCO`, the Potency result is “inactive”.

Take `O=c1[nH]nc(-c2ccc([N+](=O)[O-])o2)o1`: the Potency entry is “inactive”.

As for `CCC(=O)O[C@]1(C(=O)COC)[C@@H](C)C[C@H]2[C@@H]3CCC4=CC(=O)C=C[C@]4(C)C3(F)[C@@H](O)C[C@@]21C` (stereo not given in full), the Potency entry is “inactive”.

Turning to `COC(=O)c1cc(Cl)ccc1[N+](=O)[O-]`, the Potency result is “inactive”.

On to `Cc1cccc(C)c1NC(=O)CN1CCCC1`, for which the Potency entry was “inactive”.

Turning to `COC(=O)/C=C/C(C)=C\C=C\C(C)=C\C=C\C=C(C)\C=C\C=C(C)\C=C\C(=O)O`, the Potency result was “inactive”.

`CCc1ccc(C(=O)C(C)CN2CCCCC2)cc1` (stereo not given): the Potency entry was “inactive”.

Take `OCCOc1cccc(OCCO)c1`: the Potency result is “inactive”.

Regarding `C=CC(C)(O)CC/C=C(/C)CCC=C(C)C` (stereo not given), the Potency result was “inactive”.

With `O=C(OC1C[C@H]2CC[C@@H](C1)[N+]21CCCC1)C(O)(c1ccccc1)c1ccccc1` (stereo not given in full), the Potency entry is “inactive”.

In the case of `CNc1ccccc1`, the Potency entry was “inactive”.

Consider `CCCCCCC/C=C/C=O`, for which the Potency entry was “inactive”.

`NCCOCCOCCN`: the Potency entry is “inactive”.

In the case of `FC1(F)C(F)(F)C(F)(F)C2(F)C(F)(C1(F)F)C(F)(F)C(F)(F)C1(F)C(F)(F)C(F)(F)C(F)(F)C(F)(F)C12F` (stereo not given), the Potency result was “inactive”.

Consider `COc1ccnc2c1CCCCC2S(=O)c1nc2ccccc2[nH]1` (stereo not given), for which the Potency result is “inactive”.

`CCCCCCCCCCCCCCCCN`: the Potency was 23.9 µM (active).

For `FC(F)(Cl)C(F)(Cl)Cl`, the Potency entry was “inactive”.

As to `Cc1cc(C)c(C)c(O)c1`, the Potency result is “inactive”.

Consider `CC(=O)c1cccnc1`, for which the Potency entry was “inactive”.

Take `Cc1c(Cl)cccc1[N+](=O)[O-]`: the Potency entry is “inactive”.

Consider `CCN(CC)CC(=O)OCC(=O)[C@@]1(O)CC[C@H]2[C@@H]3CCC4=CC(=O)CC[C@]4(C)[C@H]3[C@@H](O)C[C@@]21C`, for which the Potency result was “inactive”.

Take `CCCc1ccc(OC)cc1`: the Potency result is “inactive”.
